Bioassay records from PubChem.
IL1B secr inh – blocks inflammasome-driven IL-1 beta release; THP-1 LPS/ATP IL-1B secretion, AlphaLISA, 16 h; active compounds read low; activity change, % at 57.5 µM; hit rate 4.7% among 360,000; AID 743279; in the data active means activity change below about -50%; inconclusive means mostly about -30% to -49%
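Secreted IL-1B measured by AlphaLISA bead assay after 16 h compound exposure of THP-1 cells; compounds (final up to 57.5 uM) added 1 h before LPS (250 ng/mL) and ATP (1.25 mM) stimulation; lower signal means less secretion.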
HT1080NT lethal – kills 2HG-producing HT-1080-NT fibrosarcoma cells | HT-1080-NT fibrosarcoma viability, CellTiter-Glo ATP luminescence, 48 h | Potency, µM (series often up to 46.1 µM), for inactives: at the highest dose activity, negative = less viability, usual class: cytotoxic | hit rate 1.6% among 360,000;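 further: NT is the 2HG producing partner of a matched IDH1 knockdown line; potency means the concentration at half of the fitted maximal effect; 0% = DMSO-treated cells and -100% = media-only wells without cells; nearly all actives have a fitted effect of over 55% in size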
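Toxicity toward the 2HG-producing NT line was scored as %Activity, normalised to DMSO and no-cell wells, from CellTiter-Glo luminescence after 48 hours' treatment.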
uPA generation – cell surface uPA generation inhibition. hit rate 0.31% among 330,000. Potency, µM (series often up to 38.3 µM), without a hit: at the top dose activity change, negative = inhibition, most hits filed as inhibitors. cell surface uPA generation assay, qHTS. AID 540303; active means well fitted inhibition curve with a large enough effect; inconclusive means small, poorly fitted or top-dose-only effect; inactive means no such curve, though single readings can be large or run the other way; tested in mouse RAW 264.7 cells; further: potency means the concentration at half of the fitted maximal effect; nearly all actives have a fitted effect of over 55% in size
TDP1 cell CPT – growth inhibition of DT40 Tdp1-/-;hTDP1 cells with camptothecin (screen for TDP1 inhibitors) | Potency, µM (highest dose often 46.2 µM), for the others: top-dose activity change, negative = growth inhibition, actives largely listed as inhibitors | chicken DT40 Tdp1-/-;hTDP1 cells + 20 nM CPT, ATP luminescence, 48 h | AID 686979 | hit rate 12% among 420,000; further: potency means the concentration at half of the fitted maximal effect; nearly all actives have a fitted effect of over 55% in size
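Chicken DT40 Tdp1-/- cells stably complemented with human TDP1 were seeded at 400 cells/well in medium containing 20 nM camptothecin, exposed to pin-transferred compounds, and grown at 37 °C for at least 48 hr. Viability was read as ATP luminescence.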
DT40 TDP1 no CPT – qHTS for Inhibitors of human tyrosyl-DNA phosphodiesterase 1 (TDP1): qHTS in cells in absence of CPT; DT40 Tdp1-/- hTDP1 cells, no CPT, ATP luminescence, 48 h; AID 686978, 2013; Potency, µM (highest dose often 46.2 µM), for the others: top-dose activity change, negative = growth inhibition, actives largely listed as inhibitors; hit rate 15% among 420,000; further: potency means the concentration at half of the fitted maximal effect; nearly all actives have a fitted effect of over 55% in size
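Growth of hTDP1-complemented DT40 Tdp1-knockout cells is measured by ATP luminescence after at least 48 hr compound exposure at 37 °C, with DMSO substituting for the 20 nM CPT used in the parallel screen.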
HT1080 IDH1KD tx – HT-1080 IDH1 knockdown cell toxicity (counter line) | HT-1080 IDH1 knockdown viability, ATP luminescence, 48 h | Potency, µM (highest dose often 46.1 µM), for inactives: at the top dose activity, negative = toxicity, actives largely listed as cytotoxic | hit rate 2% among 360,000 | AID 686971;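 further: potency means the concentration at half of the fitted maximal effect; 0% = DMSO wells and -100% = cell-free medium wells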
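Cytotoxicity counter-line: IDH1KD HT-1080, 48 h, CellTiter-Glo. Curves classed by r2, magnitude and activity.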
* hit, by the source's call; ? = inconclusive; . = not tested or not shown; [ ] = dose if it differs, or a comment. In the library only some 19% were active in any assay of this set; here they are far more common. Unless noted, the call rests on the fitted dose curve; in most records, active means well fitted curve in the direction sought with a large enough effect; inconclusive means small, poorly fitted or top-dose-only effect, or another doubt; inactive means no such curve, though single readings can be large; an effect the other way counts as inactive or inconclusive. Unless noted, on the % scale 0 is the no-effect control and ±100 the full control effect.

SMILES | IL1B secr inh | HT1080NT lethal | uPA generation | TDP1 cell CPT | DT40 TDP1 no CPT | HT1080 IDH1KD tx
COc1cc(CC(=O)N2C[C@H]3C[C@@H](C2)c2cccc(=O)n2C3)cc(OC)c1OC | 0.0 | 19.4% | 13.8% | 3.9% | -0.1% | 6.0%
O=C(C[N+]12CCC(CC1)C(CO)C2)c1ccc(Br)cc1 (stereo not given) | 14.0 | 4.1% | -1.9% | -2.7% | -4.1% | 4.2%
COC(=O)C1=C(c2ccc3ccccc3c2)C[C@@H]2CC[C@H]1N2C(=O)NCC1CC1 | 52.2 | -3.1% | -6.6% | 11.6µM* | 9.2µM* | 0.1%
O=C(Oc1c(Br)cc(Br)c2cccnc12)N1CCCCC1 | -2.7 | -15.2% | -2.4% | 23.1µM* | ? | -20.0%
Cc1ccc(S(=O)(=O)N(C)C[C@@H]2OCc3ccccc3-c3c(n(C)c4ccccc34)C(=O)N([C@H](C)CO)C[C@@H]2C)cc1 | -27.6 | -28.3% | . | 23.1µM* | ? | ?
Cc1ccc(-[n+]2c(Cc3nn(-c4ccccc4)c(C)[n+]3-c3ccc(C)cc3)nn(-c3ccccc3)c2C)cc1 | -4.9 | 1.8% | . | -10.0% | 5.4% | 0.1%
CCCNC(=O)c1c(N)n(Cc2ccc3c(c2)OCO3)c2nc3ccccc3nc12 | 0.0 | -0.5% | -0.6% | -4.4% | -9.1% | -1.9%
Cc1sc2ncnc(SCC(=O)Nc3ccc(S(=O)(=O)N4CCOCC4)cc3)c2c1C | -4.0 | -11.0% | 1.1% | 23.1µM* | 29.1µM* | -13.6%
COc1ccccc1S(=O)(=O)N(C)C[C@@H]1Oc2cc(C#CCC(C)C)ccc2S(=O)(=O)N([C@H](C)CO)C[C@@H]1C | ? | -14.5% | . | ? | ? | -26.3%
O=C1NC(=O)C(=Cc2ccco2)C(=O)N1 | -13.8 | -16.5% | 1.1% | ? | -29.9% | -6.2%
CCN(CC)C(=O)C(C(=O)c1cccc([N+](=O)[O-])c1)n1cc(Cl)ccc1=O (stereo not given) | -2.7 | 0.2% | 7.9% | -19.5% | ? | -9.6%
CC(=O)OC1=CC[C@H]2[C@@H]3CC[C@H]4C[C@H](OC(C)=O)[C@@H](OC(C)=O)C[C@]4(C)[C@H]3CC[C@]12C | 3.9 | 29.4% | 18.3% | 14.6µM* | 11.6µM* | -1.2%
CCC(c1nnnn1-c1ccc(OC)cc1)N1CCC2(CC1)C(=O)NCN2c1ccccc1 (stereo not given) | -24.0 | -14.5% | . | ? | 10.3µM* | -12.3%
CC1CN(c2ccc([N+](=O)[O-])c(N3CCCCC3)c2)CCN1 (stereo not given) | -5.2 | -12.9% | -4.6% | -10.4% | -28.0% | -7.4%
CCCc1c(C)nc(-c2ccc(C)cc2)nc1OC(=O)N(C)C | -11.0 | 11.1% | -4.6% | 15.3% | -24.5% | 6.5%
CCOC(=O)[C@]12Cc3ccc(C)cc3[C@H]1N(C1CCCCC1)C(=O)c1ccccc12 | -117.8* | 8.2µM* | . | 2.59µM* | 2.31µM* | 5.8µM*
FC(F)Sc1ccc(NC(=S)NC(c2ccccc2)c2ccccc2)cc1 | -68.2* | ? | ? | 4.61µM* | 10.3µM* | ?
C[N+](C)(C)CC1CCCC1=O (stereo not given) | 5.7 | 7.1% | 7.4% | -1.3% | -13.7% | 4.0%
Cc1ncc(CN2CCCC(C(=O)c3cccc(OC(C)C)c3)C2)s1 (stereo not given) | 36.0 | 5.3% | 8.0% | ? | ? | 6.0%
CC(C)CN(CC(C)C)c1ccc(C=C2C(=O)NC(=S)NC2=O)cc1[N+](=O)[O-] | -12.4 | -2.3% | -5.4% | ? | 20.6µM* | -8.8%
CC1CCCC(NC(=O)CNC(=S)N2CC3CC(C2)c2cccc(=O)n2C3)C1C (stereo not given) | 4.8 | 6.1% | 4.9% | -3.7% | 19.8% | 14.3%
CN(CCC(N)CC(=O)NC1C=CC(n2ccc(N)nc2=O)OC1C(=O)O)C(=N)N (stereo not given) | . | . | . | ? | -20.0% | .
CN(C)c1ccc(C=C2C(=O)NC(=O)NC2=O)cc1 | -5.3 | 16.8% | -0.8% | -16.0% | -6.1% | 6.2%
COc1ccc(CNC(=O)C[C@H]2C[C@H](C(=O)N3CCCCC3)[C@@]3(CCc4ccccc4)c4[nH]c5ccc(Cl)cc5c4CCN3C2=O)cc1OC | -16.1 | 3.3% | ? | 10.3µM* | 10.3µM* | 0.6%
CCN(CC)CCCN=C(C)c1c(O)n(-c2ccc(C)cc2)c(=O)[nH]c1=O | -15.6 | -10.9% | . | -10.7% | 0.3% | -29.8%
SMILES | IL1B secr inh | HT1080NT lethal | uPA generation | TDP1 cell CPT | DT40 TDP1 no CPT | HT1080 IDH1KD tx
CC(=O)OC1CCC2(C)C(=CC(=O)C3C2CCC2(C)C(OC(C)=O)CCC32)C1 (stereo not given) | 13.0 | 10.0% | 11.2% | ? | ? | 8.1%
COc1ccccc1NC1(C#N)CCCCC1 | 11.9 | -0.8% | -29.4% | -10.1% | 31.6% | -0.1%
COc1ccc(-c2nc3ccccc3c(=O)n2-c2ccc(OC)cc2)cc1 | 7.2 | 0.4% | 1.7% | ? | ? | -8.1%
CCOC(=O)C(O)(c1ccc(NC(=O)c2ccc(Cl)c(Cl)c2)cc1)C(F)(F)F (stereo not given) | -25.2 | -1.1% | -2.6% | ? | 16.4µM* | -7.1%
Cc1cc(N2CCN(S(=O)(=O)c3ccc(Cl)cc3)CC2)c2ccccc2n1 | -64.3* | ? | ? | 23.1µM* | 20.6µM* | ?
O=c1oc2ccccc2n1CSC1=NCCS1 | -106.8* | ? | -12.2% | ? | ? | ?
CC(C)C(=O)N1CCC(CN=Cc2c(O)n(C3CCCCC3)c(=O)n(C3CCCCC3)c2=O)CC1 | ? | ? | 3.1% | ? | 23.1µM* | ?
C[C@]12CCC(=O)C=C1CCC1C2CC[C@@]2(C)C1CC[C@@H]2O (stereo not given in full) | 10.9 | 0.0% | -1.8% | 0.3% | -23.8% | -0.7%
CC(C)(C)C(=O)N1Cc2cc(-c3ccccc3)ccc2-n2nncc2C1 | 6.0 | -4.2% | . | 16.4µM* | ? | 0.9%
Cc1nc2ncnn2c(C)c1CCC(=O)N1CCC2(CC1)OCCO2 | -2.9 | 4.0% | . | -10.8% | 17.5% | 4.9%
Cc1ccc2c(C)cccc2c1 | 11.3 | -2.9% | 17.9% | -6.5% | -3.8% | 19.2%
CN1C[C@H](C(=O)NC2(C)OC3(O)[C@@H]4CCCN4C(=O)[C@H](Cc4ccccc4)N3C2=O)CC2c3cccc4[nH]cc(c34)C[C@H]21 (stereo not given in full) | -2.4 | ? | -17.6% | 16.4µM* | 16.4µM* | ?
CC(=O)Oc1c2c(c(CC=C(C)C)c3c1C(=O)C1=CC4CC5C(C)(C)OC(C/C=C(\C)C(=O)O)(C4=O)[C@]15O3)OC(C)(CCC=C(C)C)C=C2 (stereo not given in full) | . | . | . | 0.82µM* | 0.92µM* | .
CN1CCN(c2ncnc3ccc(Br)cc23)CC1 | 6.0 | -1.2% | 1.8% | 25.9µM* | ? | 1.4%
CCNC(=O)[C@H]1O[C@@H](n2cnc3c(N)ncnc32)[C@H](O)[C@@H]1O | 18.9 | 7.1% | -11.3% | -6.6% | -0.7% | 5.8%
CCC(=O)O[C@]1(c2ccccc2)CCN(C)C[C@H]1C | . | . | . | 5.8% | -29.3% | .
Cc1ccc(N)cc1N | -22.8 | 24.2% | 3.9% | 3.9% | 6.0% | 1.9%
O=C(NC1CN2CCC1CC2)c1cc(Cl)c([N+](=O)[O-])c2nc[nH]c12 (stereo not given) | -104.2* | 6.1% | -24.8% | ? | ? | 4.0%
